The text below walks through data of PubChem BioAssay AID1439 (NMMLSC, 2008).

Among all 220,000 compounds or so, about 770 (0.35%) were called active. Roughly 15% stayed inconclusive and do not appear here. The full list was thinned out, with actives kept by preference. Unmarked numbers belong to inactive results. No stated cut-off is given here; in the data, active means binding response below about 49% or above about 150%; inconclusive means no clear call, values can overlap the other calls; inactive means in between.

The test deals with Guanine nucleotide-binding protein G(o) subunit alpha (Homo sapiens) (UniProt P09471). As to the kind of experiment: RGS7-Galphao binding modulators, primary screen, biochemical, multiplexed bead flow cytometry (AID 1439).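 Further: fluorescent Galphao held in activated GDP-AlF4 state binding bead-coupled RGS7.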 As to conditions: at 10 µM, actives lie on both sides. (In general: A flow cytometer gives signals particle by particle.)
Sequence of Guanine nucleotide-binding protein G(o) subunit alpha (Homo sapiens) (P09471 whole entry, looked up): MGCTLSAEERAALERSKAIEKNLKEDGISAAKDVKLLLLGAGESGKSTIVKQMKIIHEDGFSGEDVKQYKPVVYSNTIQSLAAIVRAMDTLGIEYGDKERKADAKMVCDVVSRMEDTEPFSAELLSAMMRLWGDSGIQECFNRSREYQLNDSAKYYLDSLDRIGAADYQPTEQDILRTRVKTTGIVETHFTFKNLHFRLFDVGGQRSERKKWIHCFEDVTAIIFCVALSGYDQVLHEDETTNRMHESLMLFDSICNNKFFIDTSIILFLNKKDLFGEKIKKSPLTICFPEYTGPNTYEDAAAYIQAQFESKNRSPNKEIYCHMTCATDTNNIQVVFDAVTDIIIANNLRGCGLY
For the molecule `COCCn1c(C)cc(C(=O)COC(=O)/C=C/c2cccc(OC)c2)c1C`, the binding response (% of control) is 92.8%.

Consider `O=[N+]([O-])c1ccc(Sc2n[nH]c(-c3ccco3)n2)nc1`, for which the binding response (% of control) was 105%.

With `CN(C)S(=O)(=O)Oc1ccccc1C(=O)Nc1ccccc1Cl`, the binding response (% of control) is 223% (active).

Take `N#Cc1nc(-c2ccc(OCc3ccccc3)cc2)oc1NCCCN1CCOCC1`: the binding response (% of control) was 97.2%.

Take `CC1CC(C)CN(CCC(=O)Nc2ccc3c(c2)CCC3)C1` (stereo unspecified): the binding response (% of control) was 104%.

Take `O=C(Nc1ccc(-n2ccnc2P(=O)(O)c2ccccc2)cc1)c1ccccc1Br`: the binding response (% of control) is 152% (active).

Consider `CCCCOC(=O)Cn1c(=O)n(CC(=O)OCCCC)c2cc(C)ccc21`, for which the binding response (% of control) was 103%.

On to `C=CCN1C2CCCC1CC(NC(=S)Nc1cccc(OC)c1)C2` (stereo unspecified), for which the binding response (% of control) was 102%.

Take `O=S(=O)(c1ccc(-c2ccccc2)cc1)N1CCCC1`: the binding response (% of control) was 106%.

Consider `O=C(CCCCCn1c(=O)[nH]c2ccccc2c1=O)NCCc1c[nH]c2ccccc12`, for which the binding response (% of control) is 102%.

Turning to `Clc1cccc(-c2nc(NCC3CCCO3)c3ccccc3n2)c1` (stereo unspecified), the binding response (% of control) was 99.5%.

As for `O=C(COc1ccccc1)N1CCc2ccccc2C1`, the binding response (% of control) was 103%.

As for `Cc1cc(C)n(CCNCc2c(C(=O)N3C[C@@H](C)O[C@@H](C)C3)nc3ccc(Cl)cn23)n1`, the binding response (% of control) is 98.3%.

As for `CC(C)C(O)C1CCN(Cc2nc(Cc3ccccc3Cl)no2)CC1` (stereo unspecified), the binding response (% of control) is 101%.

For the molecule `CC(C)N1CCC(N2CCN(Cc3cccnc3)CC2CCO)CC1` (stereo unspecified), the binding response (% of control) was 100%.

In the case of `CCOC(=O)c1oc2c(CN3CCN(C)CC3)c(O)ccc2c(=O)c1-c1ccc(Br)cc1`, the binding response (% of control) is 318% (active).

As for `COc1cccc(C(=O)NCCSc2ccc(Br)cc2)c1`, the binding response (% of control) is 16.5% [inhibitor] (active).

On to `CCN1CCN(Cc2c(O)ccc3c(=O)c(-c4ccc(OC)c(OC)c4)c(C(F)(F)F)oc23)CC1`, for which the binding response (% of control) was 97.2%.

In the case of `Cc1ccc(CN2CCN(Cc3ccccc3-c3ccco3)CC2CCO)o1` (stereo unspecified), the binding response (% of control) is 90.6%.

As for `CN(CC(=O)NC1CCCCC1)S(=O)(=O)c1cccc2cccnc12`, the binding response (% of control) is 241% (active).

With `CCC(C)CN1CCC(CO)(Cc2ccccc2Cl)CC1` (stereo unspecified), the binding response (% of control) was 103%.

As to `O=C(OCC(=O)N1CCOCC1)c1ccc(N2CCOCC2)c([N+](=O)[O-])c1`, the binding response (% of control) is 102%.

Regarding `CCN(CC)S(=O)(=O)c1ccc(N2CCCC2)c(NS(=O)(=O)c2cccs2)c1`, the binding response (% of control) was 103%.

Consider `COc1ccc2oc(=O)c(C(=O)N3CCCC3)cc2c1`, for which the binding response (% of control) was 101%.

Take `COc1cc2c(cc1OC)CN(C(=O)c1cc(=O)c3ccccc3o1)CC2`: the binding response (% of control) was 97.6%.

For the molecule `Cc1ccc(NC(=O)NCC(c2cccnc2)N2CCOCC2)cc1` (stereo unspecified), the binding response (% of control) was 100%.

`Cc1cc(C)n2nc(C(=O)N(C)C(c3ccccc3)c3ccccc3)nc2n1`: the binding response (% of control) is 99%.

Regarding `COc1ccc(C(=O)CSc2nc(C)cc(C)n2)cc1[N+](=O)[O-]`, the binding response (% of control) was 103%.

`CC(=O)NC(Cc1ccc(F)c(F)c1)C(=O)NC1CCN(C(=O)c2ccc(C)cc2)CC1` (stereo unspecified): the binding response (% of control) is 95.6%.

Turning to `CCCC1C(c2ccccc2)C(C#N)(C#N)C2(C#N)CC1(N)NC2=O` (stereo unspecified), the binding response (% of control) was 152% (active).

Consider `COCCCN1C(=O)C(=O)/C(=C(/O)c2ccc3c(c2)CC(C)O3)C1c1cccnc1` (stereo unspecified), for which the binding response (% of control) was 93.5%.
